Results filed as inconclusive are left out. Calls of active or inactive are those of the source. Calls come from the whole dose curve; as a rule, active = well fitted curve in the direction sought with a large enough effect; inconclusive = small, poorly fitted or top-dose-only effect, or another doubt; inactive = no such curve, though single readings can be large; an effect the other way counts as inactive or inconclusive. Non-standard residues stand in square brackets, D forms with d. Residues, ends and D or L forms follow the SMILES beside them. *: point of attachment. Nva = CCC[C@H](N)C(=O)O; Cbz = O=C(OCc1ccccc1)*
Assays:
[1] = qHTS of pediatric cancer cell lines to identify multiple opportunities for drug repurposing: Primary screen for Rh18 cells (AID 1347102); note: nearly all actives have a fitted effect of over 65% in size; note: potency is the fitted concentration of half-maximal effect
Procedure, shortened: (§1)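 Viability after 48 h compound treatment at 37C, 500-1,000 cells/well, read as ATP luminescence with CellTiter-Glo. Primary screens used 11-point (MIPE, 0.78 nM-46 µM) or 8-point (NPC, 0.59 nM-46 µM) final concentrations; follow-up screens used 11-point dilutions.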

[2] = qHTS of pediatric cancer cell lines to identify multiple opportunities for drug repurposing: Primary screen for OHS-50 cells (AID 1347103); note: potency is the fitted concentration of half-maximal effect; nearly all actives have a fitted effect of over 40% in size
Procedure, shortened: (§2)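 Cells (500-1,000/well) rested 5 h, then received compounds for 48 h; metabolically active cells were measured by CellTiter-Glo luminescence. Final concentrations spanned up to 46 µM (MIPE, 11-point) or 0.59 nM-46 µM (NPC, 8-point) in primary screens, 11-point in follow-ups.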

[3] = qHTS of pediatric cancer cell lines to identify multiple opportunities for drug repurposing: Primary screen for RD cells (AID 1347104); note: nearly all actives have a fitted effect of over 55% in size; note: potency is the fitted concentration of half-maximal effect
Procedure, shortened: (§3)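 500-1,000 cells/well; 5 h pre-incubation 37 °C/5% CO2; compound pinned; 48 h; CellTiter-Glo, 15 min RT; luminescence. MIPE 11-pt from 0.78 nM, NPC 8-pt from 0.59 nM final. Bortezomib 2.3 µM final as positive control.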

[4] = qHTS of pediatric cancer cell lines to identify multiple opportunities for drug repurposing: Primary screen for MG 63 (6-TG R) cells (AID 1347105); note: nearly all actives have a fitted effect of over 50% in size; note: potency is the fitted concentration of half-maximal effect
Procedure, shortened: as §3

[5] = qHTS of pediatric cancer cell lines to identify multiple opportunities for drug repurposing: Primary screen for control Hh wild type fibroblast cells (AID 1347106); note: nearly all actives have a fitted effect of over 55% in size; note: potency is the fitted concentration of half-maximal effect;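 for activity change, negative = cytotoxic: a drop in luminescence marks cytotoxicity and a rise apparent proliferation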
Procedure, shortened: as §1

[6] = qHTS of pediatric cancer cell lines to identify multiple opportunities for drug repurposing: Primary screen for Rh30 cells (AID 1347107); note: nearly all actives have a fitted effect of over 75% in size; note: potency is the fitted concentration of half-maximal effect
Procedure, shortened: as §1

[7] = qHTS of pediatric cancer cell lines to identify multiple opportunities for drug repurposing: Primary screen for Rh41 cells (AID 1347108); note: nearly all actives have a fitted effect of over 70% in size; note: potency is the fitted concentration of half-maximal effect;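 for activity change, negative = cytotoxic: luminescence drop marks cytotoxic hits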
Procedure, shortened: as §3

[8] = qHTS of pediatric cancer cell lines to identify multiple opportunities for drug repurposing: Confirmatory screen for NB1643 cells (AID 1347109); note: potency is the fitted concentration of half-maximal effect; nearly all actives have a fitted effect of over 45% in size
Procedure, shortened: as §1

[9] = qHTS of pediatric cancer cell lines to identify multiple opportunities for drug repurposing: Confirmatory screen for A673 cells (AID 1347110); note: potency is the fitted concentration of half-maximal effect; nearly all actives have a fitted effect of over 65% in size
Procedure, shortened: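 A673 cells seeded at 500-1,000 cells/well, rested 5 h, then dosed; primary MIPE 11-point (0.78 nM to 46 µM), NPC (0.59 nM to 46 µM); confirmatory 11-point. CellTiter-Glo luminescence after 48 h.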

[10] = qHTS of pediatric cancer cell lines to identify multiple opportunities for drug repurposing: Confirmatory screen for SK-N-MC cells (AID 1347111);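 note: potency is the fitted concentration of half-maximal effect; cells exposed to compound for 48 h before the readout; nearly all actives have a fitted effect of over 70% in size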
Procedure, shortened: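 SK-N-MC cells at 500-1,000 cells/well in growth media were pre-incubated 5 h, then exposed to compounds at 11-point dilutions for 48 h at 37 degrees C, 5% CO2. Viability was read as CellTiter-Glo luminescence.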

[11] = qHTS of pediatric cancer cell lines to identify multiple opportunities for drug repurposing: Confirmatory screen for BT-12 cells (AID 1347112); note: potency is the fitted concentration of half-maximal effect; nearly all actives have a fitted effect of over 55% in size
Procedure, shortened: as §1

[12] = qHTS of pediatric cancer cell lines to identify multiple opportunities for drug repurposing: Confirmatory screen for LAN-5 cells (AID 1347113); note: nearly all actives have a fitted effect of over 65% in size; note: potency is the fitted concentration of half-maximal effect
Procedure, shortened: as §1

[13] = qHTS of pediatric cancer cell lines to identify multiple opportunities for drug repurposing: Confirmatory screen for DAOY cells (AID 1347114); note: potency is the fitted concentration of half-maximal effect; nearly all actives have a fitted effect of over 65% in size
Procedure, shortened: (§4)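 Viability measured as metabolically active cells via CellTiter-Glo luminescence following 48 hours of compound exposure, 11-point dilutions in confirmatory testing. 500-1,000 cells/well plated 5 hours before dosing; controls were DMSO and 2.3 µM bortezomib.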

[14] = qHTS of pediatric cancer cell lines to identify multiple opportunities for drug repurposing: Confirmatory screen for NB-EBc1 cells (AID 1347115); note: potency is the fitted concentration of half-maximal effect; nearly all actives have a fitted effect of over 45% in size
Procedure, shortened: as §1

[15] = qHTS of pediatric cancer cell lines to identify multiple opportunities for drug repurposing: Confirmatory screen for SJ-GBM2 cells (AID 1347116); note: potency is the fitted concentration of half-maximal effect; nearly all actives have a fitted effect of over 60% in size
Procedure, shortened: as §4

[16] = qHTS of pediatric cancer cell lines to identify multiple opportunities for drug repurposing: Confirmatory screen for BT-37 cells (AID 1347117); settings: BT-37 pediatric cancer cells, viability; activity change, negative = cytotoxic: at 45.9 µM (top of the series); note: potency is the fitted concentration of half-maximal effect; nearly all actives have a fitted effect of over 55% in size
Procedure, shortened: as §1

[17] = qHTS of pediatric cancer cell lines to identify multiple opportunities for drug repurposing: Confirmatory screen for TC32 cells (AID 1347118)
Procedure, shortened: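 Measured quantity: luminescence from CellTiter-Glo, reflecting metabolically active TC32 cells following 48 h of compound. Curves came straight from multi-point titrations, with 8 or 11 points in primary and 11 in confirmatory screening.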

[18] = qHTS of pediatric cancer cell lines to identify multiple opportunities for drug repurposing: Confirmatory screen for MG 63 (6-TG R) cells (AID 1347119)
Procedure, shortened: as §1

[19] = qHTS of pediatric cancer cell lines to identify multiple opportunities for drug repurposing: Confirmatory screen for control Hh wild type fibroblast cells (AID 1347121); note: nearly all actives have a fitted effect of over 70% in size; note: potency is the fitted concentration of half-maximal effect
Procedure, shortened: as §1

[20] = qHTS of pediatric cancer cell lines to identify multiple opportunities for drug repurposing: Primary screen for BT-12 cells (AID 1347101); note: nearly all actives have a fitted effect of over 25% in size
Procedure, shortened: as §2

Measured: Potency

Cc1ccc([N+](=O)[O-])cc1S(=O)(=O)N(C)N=Cc1cnc2ccc(Br)cn12
inactive: [5] | [6]
active: [1] 148 nM | [2] 30.6 nM | [3] 74.3 nM | [4] 18700 nM | [7] 66.2 nM | [8] 165 nM | [9] 293 nM | [10] 1040 nM | [11] 0.827 µM | [12] 522 nM | [13] 329 nM | [14] 0.293 µM | [15] 465 nM | [16] 0.329 µM | [17] 293 nM

O=C(C=Cc1ccc(CN(CCO)CCc2c[nH]c3ccccc23)cc1)NO
active: [1] 105 nM | [2] 243 nM | [3] 372 nM | [4] 590 nM | [5] 2.35 µM | [6] 1.18 µM | [7] 372 nM | [9] 369 nM | [11] 1.17 µM | [13] 261 nM

CCC[C@@H](C=O)NC(=O)[C@H](CC(C)C)NC(=O)[C@H](CC(C)C)NC(=O)OCc1ccccc1 (Cbz-Leu-Leu-[Nva]-aldehyde)
active: [1] 2350 nM | [2] 1530 nM | [3] 935 nM | [4] 935 nM | [5] 5.26 µM | [7] 2350 nM | [8] 1650 nM | [9] 1170 nM | [10] 414 nM | [11] 2.93 µM | [12] 1470 nM | [13] 1170 nM | [14] 2.33 µM | [15] 2080 nM | [16] 1.17 µM | [17] 1470 nM | [18] 827 nM | [19] 7.37 µM

Cc1cc(Nc2ncc3c(n2)N(C)C(=O)N(c2cc(NC(=O)c4cccc(C(F)(F)F)c4)ccc2C)C3)n(C)n1
active: [1] 590 nM | [2] 217 nM | [3] 418 nM | [4] 590 nM | [5] 0.743 µM | [9] 414 nM | [10] 369 nM | [12] 465 nM | [13] 14700 nM | [17] 329 nM | [18] 465 nM

CN1C(C(=O)Nc2ccccn2)=C(O)c2sc(Cl)cc2S1(=O)=O
inactive: [20] | [6]

CC(=O)O[C@@]12CO[C@H]1C[C@H](O)[C@@]1(C)C(=O)[C@H](O)C3=C(C)[C@@H](OC(=O)C(O)[C@@H](NC(=O)OC(C)(C)C)c4ccccc4)C[C@@](O)([C@@H](OC(=O)c4ccccc4)[C@@H]21)C3(C)C (some centres undefined)
inactive: [1] | [4] | [12] | [19]
active: [2] 1 nM | [9] 5.2 nM | [10] 6.6 nM | [17] 5.9 nM | [18] 7.4 nM

C=C1CCC2[C@](C)(CO)C(O)CC[C@]2(C)C1CC=C1C(=O)OCC1O (some centres undefined)
inactive: [1] | [3] | [4] | [5] | [6] | [7]

C[C@H](NCc1ccc(OCc2cccc(F)c2)cc1)C(N)=O
active: [1] 20900 nM | [2] 4850 nM | [3] 16600 nM | [4] 18700 nM | [7] 18700 nM

N=c1ccn2c(n1)O[C@H]1[C@@H](O)[C@@H](CO)O[C@H]12
inactive: [1] | [4] | [5]
active: [2] 2730 nM

COc1cc([C@@H]2c3cc4c(cc3[C@H](O)[C@H]3COC(=O)[C@@H]23)OCO4)cc(OC)c1OC
active: [2] 172 nM | [9] 928 nM | [10] 585 nM | [11] 1.04 µM | [12] 1040 nM | [13] 414 nM | [14] 3.29 µM | [16] 1.17 µM | [17] 465 nM | [18] 737 nM
inactive: [1] | [6] | [19]

CN(C)CC(=O)N1CCC(c2ccc(NC(=O)c3ncc(C#N)[nH]3)c(C3=CCCCC3)c2)CC1
inactive: [5]
active: [1] 23500 nM | [2] 13700 nM | [3] 18700 nM
